Laboratory results from PubChem BioAssay (NCATS).
Inconclusive results are not listed. Entries that show only a call come without a potency. Active and inactive are the calls of the source. Calls come from the whole dose curve; as a rule, active = well fitted cell-killing curve with a large enough effect; inconclusive = small, poorly fitted or top-dose-only effect, or effect the other way; inactive = no such curve, though single readings can be large or run the other way.

Tests used:
[1] = Quantitative High-Throughput drug screen in 47 multiple myeloma cell lines against the NCATS MIPE library collection: Karpas25_ECACC cell viability assay (AID 1918968; note: nearly all actives have a fitted effect of over 35% in size)
Method in brief: (§1)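 Luminescent ATP measurement with CellTiter-Glo gives viability, scaled between DMSO-only wells (100%) and media-only wells (0%). Cells, 500 per well, faced library compounds for 48 hours at 37C.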

[2] = Quantitative High-Throughput drug screen in 47 multiple myeloma cell lines against the NCATS MIPE library collection: KMS27_JCRB cell viability assay (AID 1918970); note: nearly all actives have a fitted effect of over 30% in size
Method in brief: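 Each line is seeded at 500 cells per well and treated with library compounds for 48 hours under 37 °C, 5% CO2. CellTiter-Glo is then added for 5 min at room temperature before median relative luminescence is recorded.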

[3] = Quantitative High-Throughput drug screen in 47 multiple myeloma cell lines against the NCATS MIPE library collection: KMS12BM_JCRB cell viability assay (AID 1918971); note: nearly all actives have a fitted effect of over 35% in size
Method in brief: (§2)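 CellTiter-Glo luminescence (ATP) after 48 h compound exposure, 37C/5% CO2; 500 cells/well; MIPE 4.0 approved/investigational drugs pinned in; DMSO = 100%, media only = 0% viability.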

[4] = Quantitative High-Throughput drug screen in 47 multiple myeloma cell lines against the NCATS MIPE library collection: KMS12PE_JCRB cell viability assay (AID 1918972); note: nearly all actives have a fitted effect of over 30% in size
Method in brief: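 Steps: seed 500 cells per well; pin-transfer MIPE 4.0 library; incubate 48 h at 37C, 5% CO2, humidified; add CellTiter-Glo, 5 min room temperature; read luminescence.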

[5] = Quantitative High-Throughput drug screen in 47 multiple myeloma cell lines against the NCATS MIPE library collection: KMS20_JCRB cell viability assay (AID 1918973); note: nearly all actives have a fitted effect of over 45% in size
Method in brief: as §1

[6] = Quantitative High-Throughput drug screen in 47 multiple myeloma cell lines against the NCATS MIPE library collection: MOLP8_DSMZ cell viability assay (AID 1918977); note: nearly all actives have a fitted effect of over 45% in size
Method in brief: (§3)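 Inhibition of viability over 48 h was scored by ATP content (CellTiter-Glo) in 500-cell wells. Zero and full viability were defined by media-only and DMSO-only wells.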

[7] = Quantitative High-Throughput drug screen in 47 multiple myeloma cell lines against the NCATS MIPE library collection: H1112_PLB cell viability assay (AID 1918967; note: nearly all actives have a fitted effect of over 30% in size)
Method in brief: as §1

[8] = Quantitative High-Throughput drug screen in 47 multiple myeloma cell lines against the NCATS MIPE library collection: KMS21BM_JCRB cell viability assay (AID 1918974); details: ATP luminescence, 48 h; viability: at 45.8 µM (top of the series) unless noted
Method in brief: as §1

[9] = Quantitative High-Throughput drug screen in 47 multiple myeloma cell lines against the NCATS MIPE library collection: KMS26_JCRB cell viability assay (AID 1918975); note: nearly all actives have a fitted effect of over 45% in size
Method in brief: as §2

[10] = Quantitative High-Throughput drug screen in 47 multiple myeloma cell lines against the NCATS MIPE library collection: MMM1_PLB cell viability assay (AID 1918976); note: nearly all actives have a fitted effect of over 35% in size
Method in brief: as §3
Potency is the fitted concentration of half-maximal effect.

## O=C(NOCC1CC1)c1ccc(F)c(F)c1Nc1ccc(I)cc1Cl
[1]
  Potency: 11.8 µM (active)
[2]
  Potency: 4.18 µM (active)
[3]
  Potency: 20.9 µM (active)
[4]
  Potency: 14.8 µM (active)
[5]
  Potency: 0.59 µM (active)
[6]
  Potency: 14.8 µM (active)

## O=C(O)c1cccnc1Nc1cccc(C(F)(F)F)c1
[7]
  Potency: inactive
[5]
  Potency: inactive

## CCN(CCO)CCCC(C)Nc1ccnc2cc(Cl)ccc12 (configuration not stated)
[7]
  Potency: inactive
[8]
  Potency: inactive
[9]
  Potency: inactive
[6]
  Potency: inactive

## CC(C)Oc1ccc2c(=O)c(-c3ccccc3)coc2c1
[7]
  Potency: inactive
[8]
  viability: 387% (active)
[10]
  Potency: 18.7 µM (active)

## CCCc1cc(=O)[nH]c(=S)[nH]1
[7]
  Potency: inactive
[3]
  Potency: inactive
[4]
  Potency: inactive
[9]
  Potency: inactive
[6]
  Potency: inactive

## CC1(C)NC(=O)N(c2ccc([N+](=O)[O-])c(C(F)(F)F)c2)C1=O
[7]
  Potency: 11.8 µM (active)
[2]
  Potency: inactive
[4]
  Potency: inactive
[6]
  Potency: inactive

## COC1=C(OC)C(=O)C(CCCCCCCCCCO)=C(C)C1=O
[1]
  Potency: 13.2 µM (active)
[2]
  Potency: 18.7 µM (active)
[3]
  Potency: 16.6 µM (active)
[4]
  Potency: 18.7 µM (active)
[9]
  Potency: 23.5 µM (active)
[10]
  Potency: 20.9 µM (active)

## O=C(NC(Cc1cc(=O)[nH]c2ccccc12)C(=O)O)c1ccc(Cl)cc1 (configuration not stated)
[7]
  Potency: inactive
[3]
  Potency: inactive
[10]
  Potency: 9.35 µM (active)
[6]
  Potency: inactive

## CN(C)C(=O)COC(=O)Cc1ccc(OC(=O)c2ccc(N=C(N)N)cc2)cc1
[7]
  Potency: 14.8 µM (active)
[6]
  Potency: inactive

## O=C(O)c1cccc(-c2noc(-c3ccccc3F)n2)c1
[7]
  Potency: inactive
[3]
  Potency: 16.6 µM (active)
[5]
  Potency: inactive
[8]
  viability: 121% (active)
[10]
  Potency: 2.35 µM (active)

## Cc1c(OCC(F)(F)F)ccnc1CS(=O)c1nc2ccccc2[nH]1 (configuration not stated)
[7]
  Potency: 20.9 µM (active)
[2]
  Potency: inactive
[3]
  Potency: inactive
[4]
  Potency: 18.7 µM (active)
[6]
  Potency: inactive

## CC1=C(C)C(=O)C(C(CCCCCC(=O)O)c2ccccc2)=C(C)C1=O (configuration not stated)
[7]
  Potency: inactive
[5]
  Potency: inactive

## N=C(N=C(N)N)N1CCOCC1
[7]
  Potency: inactive
[4]
  Potency: inactive
[5]
  Potency: inactive

## Cc1ncc([N+](=O)[O-])n1CC(C)O (configuration not stated)
[1]
  Potency: 11.8 µM (active)
[2]
  Potency: inactive
[3]
  Potency: inactive
[4]
  Potency: inactive

## COc1ccc(C2(C#N)CCC(C(=O)O)CC2)cc1OC1CCCC1 (configuration not stated)
[1]
  Potency: 23.5 µM (active)
[2]
  Potency: inactive
[3]
  Potency: inactive
[4]
  Potency: inactive
[9]
  Potency: inactive

## COC(=O)C1=C(C)NC(C)=C(C(=O)OCCCN2CCC(c3ccccc3)(c3ccccc3)CC2)C1c1cccc([N+](=O)[O-])c1 (configuration not stated)
[7]
  Potency: inactive
[2]
  Potency: inactive
[5]
  Potency: inactive
[6]
  Potency: inactive

## CN1CCC(=C2c3ccccc3CCc3sccc32)CC1
[7]
  Potency: inactive
[6]
  Potency: inactive

## NNc1nncc2ccccc12
[7]
  Potency: inactive
[2]
  Potency: inactive
[3]
  Potency: inactive
[4]
  Potency: inactive
[5]
  Potency: inactive
[9]
  Potency: inactive
[10]
  Potency: 20.9 µM (active)

## CCOC(=O)C1=C(O)C(=O)N(Cc2ccccc2)C1
[7]
  Potency: inactive
[3]
  Potency: inactive
[4]
  Potency: inactive
[8]
  Potency: inactive
[10]
  Potency: 1.66 µM (active)
[6]
  Potency: inactive

## CC(=O)NC[C@H]1CN(c2ccc(N3CCOCC3)c(F)c2)C(=O)O1
[7]
  Potency: inactive
[4]
  Potency: inactive
[9]
  Potency: inactive
[10]
  Potency: 4.69 µM (active)
[6]
  Potency: 7.43 µM (active)

## COCCCOc1ccnc(CS(=O)c2nc3ccccc3[nH]2)c1C (configuration not stated)
[7]
  Potency: inactive
[2]
  Potency: inactive
[3]
  Potency: inactive
[4]
  Potency: inactive
[9]
  Potency: inactive

## CC(=O)N1CCN(c2ccc(OC[C@H]3CO[C@](Cn4ccnc4)(c4ccc(Cl)cc4Cl)O3)cc2)CC1
[7]
  Potency: 8.33 µM (active)
[4]
  Potency: 5.26 µM (active)
[5]
  Potency: 7.43 µM (active)
[10]
  Potency: 23.5 µM (active)

## O=C(NCCO[N+](=O)[O-])c1cccnc1
[7]
  Potency: inactive
[10]
  Potency: inactive

## Clc1ccc(C(Cn2ccnc2)OCc2c(Cl)cccc2Cl)c(Cl)c1 (configuration not stated)
[1]
  Potency: 26.4 µM (active)
[2]
  Potency: 23.5 µM (active)
[3]
  Potency: 23.5 µM (active)
[4]
  Potency: 14.8 µM (active)
[8]
  Potency: 20.9 µM (active)

## Cc1nc(-c2ccc(OCC(C)C)c(C#N)c2)sc1C(=O)O
[7]
  Potency: inactive
[5]
  Potency: inactive
[10]
  Potency: 6.62 µM (active)
[6]
  Potency: 2.96 µM (active)

## CCOC(=O)C(C)Oc1cccc2c(=O)n(CC(=O)Nc3ccc4c(c3)OCCO4)ccc12 (configuration not stated)
[7]
  Potency: inactive
[2]
  Potency: inactive
[3]
  Potency: 23.5 µM (active)
[4]
  Potency: inactive

## COc1c2occc2cc2ccc(=O)oc12
[7]
  Potency: inactive
[2]
  Potency: inactive
[3]
  Potency: 20.9 µM (active)
[9]
  Potency: inactive
[10]
  Potency: 1.32 µM (active)

## COc1c(O)cc2c(c1O)[C@@H]1O[C@H](CO)[C@@H](O)[C@H](O)[C@H]1OC2=O
[7]
  Potency: inactive
[2]
  Potency: inactive
[3]
  Potency: 4.18 µM (active)
[4]
  Potency: inactive
[5]
  Potency: inactive
[9]
  Potency: inactive
[10]
  Potency: 2.35 µM (active)

## Clc1ccc(C(Cn2ccnc2)OCc2ccc(Sc3ccccc3)cc2)c(Cl)c1 (configuration not stated)
[1]
  Potency: 18.7 µM (active)
[2]
  Potency: 18.7 µM (active)
[3]
  Potency: 26.4 µM (active)
[4]
  Potency: 18.7 µM (active)
[8]
  Potency: 26.4 µM (active)
[10]
  Potency: 23.5 µM (active)

## Nc1ncn([C@H]2C[C@H](O)[C@@H](CO)O2)c(=O)n1
[1]
  Potency: 4.69 µM (active)
[2]
  Potency: inactive
[5]
  Potency: 0.132 µM (active)
[9]
  Potency: inactive
[6]
  Potency: inactive

## Cc1ccc(C(=O)c2cc(O)c(O)c([N+](=O)[O-])c2)cc1
[1]
  Potency: 26.4 µM (active)
[2]
  Potency: 23.5 µM (active)
[5]
  Potency: 20.9 µM (active)

## OC(CN1CCN(c2cccc(Cl)c2)CC1)C(c1ccccc1)c1ccccc1 (configuration not stated)
[6]
  Potency: inactive

## CN(C)c1ccc(O)c2c1C[C@H]1C[C@H]3[C@H](N(C)C)C(=O)C(C(N)=O)=C(O)[C@@]3(O)C(=O)C1=C2O
[1]
  Potency: 16.6 µM (active)
[3]
  Potency: 18.7 µM (active)
[4]
  Potency: inactive
[9]
  Potency: 13.2 µM (active)
[10]
  Potency: 18.7 µM (active)
[6]
  Potency: 20.9 µM (active)

## S=c1nc[nH]c2nc[nH]c12
[1]
  Potency: 16.6 µM (active)
[2]
  Potency: 7.43 µM (active)
[3]
  Potency: 13.2 µM (active)
[4]
  Potency: 2.35 µM (active)
[9]
  Potency: 5.9 µM (active)
[6]
  Potency: inactive
